In experiment [1] the target is Lysosomal acid glucosylceramidase (Homo sapiens) (UniProt P04062). The experiment in a line: Glucocerebrosidase-p2 (AID 348; in the data active = potency below about 10 µM; note: potency is the fitted concentration of half-maximal effect). The settings on record: purified GBA, blue fluorogenic substrate, 40 min. The essentials:
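Compounds titrated from 0.6 nM upwards against 0.2 nM enzyme in pH 5.9 citric acid/KH2PO4, taurocholate, tween-20; blue fluorogenic substrate 80 uM, 40 min room temperature, stopped and read Ex 365/Em 440 for AC50.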

For experiment [2], the target named is Cytochrome P450 1A2 (Homo sapiens) (UniProt P05177). The experiment in a line: p450-cyp1a2 (AID 410; calls by dose curve; note: potency is the fitted concentration of half-maximal effect). The essentials:
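Luminescent readout of luciferin formed from Luciferin-ME by human CYP1A2; data normalized against complete inhibition by 57 uM furafylline. Enzyme 20nM, substrate 100uM at Km, 100mM KPO4 buffer, 60 min reaction at room temperature.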

Experiment [3] can be described thus: NFAT Signaling Pathway (AID 444; active = well fitted curve in either direction with a large enough effect, not every such curve was filed as active;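 note: carbachol stimulus at about its EC50 of 1 µM final; % is set by controls: 0 for no effect and ±100 for the full control effect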). Conditions: Jurkat NFAT-bla M1, carbachol, beta-lactamase ratio, 5 h; at 7.69 µM (top of the series). The essentials:
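Jurkat cells carrying an NFAT-driven β-lactamase reporter and co-transfected muscarinic M1 receptor were treated with compound plus carbachol (1 uM final, an EC50 level) for 5 h at 37 °C. CCF4 loading followed for 1 h at RT; 460/530 nm ratio gave %activity.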

Experiment [4] in a line: Stat Signaling Pathway (AID 446; active = well fitted curve in either direction with a large enough effect, not every such curve was filed as active;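 note: ME-180 cervical cancer cells given 40 pM IL-6 alongside compound; SIE-controlled beta-lactamase reporter measured as 460/530 nm FRET emission ratio; % is set by controls: 0 for no effect and ±100 for the full control effect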). The settings on record: ME-180 (cervical carcinoma) SIE beta-lactamase reporter, IL-6 stimulated, 5 h; at 7.69 µM (top of the series). Put shortly:
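ME-180 cells carrying a SIE-driven beta-lactamase reporter are stimulated with 40 pM IL-6 for 5 h at 37C in the presence of compound. The 460/530 nm FRET substrate ratio is read after 2.5 h at RT. Data are normalised to 300 pM IL-6 and to 125 nM JAK inhibitor controls.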

The target in experiment [5] is Glucocorticoid receptor (Homo sapiens) (UniProt P04150). The experiment in a line: GR-GFP Redistribution (AID 450;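 active = compounds whose dose series gives a full or clear partial fitted curve of increased nuclear translocation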; note: potency is the fitted concentration of half-maximal effect). Conditions: U2OS GR-GFP nuclear translocation, laser cytometry, 2 h.
Chain of Glucocorticoid receptor (Homo sapiens) (P04150 whole entry, looked up): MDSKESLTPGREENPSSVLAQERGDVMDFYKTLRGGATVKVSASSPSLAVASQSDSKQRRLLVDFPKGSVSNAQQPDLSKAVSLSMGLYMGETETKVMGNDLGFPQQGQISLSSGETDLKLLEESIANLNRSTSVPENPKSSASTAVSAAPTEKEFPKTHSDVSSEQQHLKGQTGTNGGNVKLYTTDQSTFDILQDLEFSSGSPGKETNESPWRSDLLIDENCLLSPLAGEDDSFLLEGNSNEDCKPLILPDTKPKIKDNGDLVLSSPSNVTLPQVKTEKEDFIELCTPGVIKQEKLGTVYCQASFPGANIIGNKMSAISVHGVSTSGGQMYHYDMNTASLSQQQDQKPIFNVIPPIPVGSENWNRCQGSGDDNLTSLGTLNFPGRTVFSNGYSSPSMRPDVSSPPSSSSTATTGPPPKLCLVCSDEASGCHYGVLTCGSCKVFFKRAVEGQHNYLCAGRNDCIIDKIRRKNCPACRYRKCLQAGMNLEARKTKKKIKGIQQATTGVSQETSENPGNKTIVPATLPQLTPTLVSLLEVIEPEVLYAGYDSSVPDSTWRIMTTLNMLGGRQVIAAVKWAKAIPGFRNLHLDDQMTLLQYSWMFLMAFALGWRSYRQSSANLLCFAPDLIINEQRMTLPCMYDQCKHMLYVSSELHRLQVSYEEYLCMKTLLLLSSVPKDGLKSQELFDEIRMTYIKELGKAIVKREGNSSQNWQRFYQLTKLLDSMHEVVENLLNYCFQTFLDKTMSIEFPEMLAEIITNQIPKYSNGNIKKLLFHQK
Experiment [6] shares this target. The experiment in a line: GR-EFC Redistribution (AID 451; calls by dose curve; note: potency is the fitted concentration of half-maximal effect). Conditions: CHO-K1 GR-EFC translocation, beta-gal luminescence, 2 h. The essentials:
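CHO-K1 cells stably expressing nuclear-localized β-gal enzyme acceptor and GR fused C-terminally to the enzyme donor fragment; ligand-driven nuclear translocation restores β-gal by complementation. Compounds titrated up to 46 uM final, 2 h at 37 °C; luminescence read.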

In experiment [7] the target is Mitogen-activated protein kinase 10 (Mus musculus) (UniProt Q61831). The experiment in a line: JNK3 AlphaScreen Assay (AID 530; active = well fitted curve in either direction with a large enough effect, not every such curve was filed as active;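 note: kinase came from lysate of stimulated human HepG2 cells; signal reports phosphorylation of biotinylated GST-cJun 1-79 at Ser73 with 10 µM ATP; % is set by controls: 0 for no effect and ±100 for the full control effect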). Put shortly:
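Inhibitors reduce antibody binding to phosphorylated biotin-cJun, lowering AlphaScreen luminescence. Lysates from HepG2 cells pre-activated by IL-1beta plus TNF-alpha supplied JNK3; compounds were titrated.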

For experiment [8], the target named is Cytochrome P450 3A4 (Homo sapiens) (UniProt P08684). The experiment in a line: qHTS Assay for Inhibitors and Substrates of Cytochrome P450 3A4 (AID 884). Note: % is set by controls: 0 for no effect and ±100 for the full control effect; nearly all actives have a fitted effect of over 50% in size. Put shortly: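 20 nM human CYP3A4 with 25 uM Luciferin-PPXE (at KM) in 200 mM KPO4, preincubated 10 min with compound; NADPH regeneration started a 60 min RT reaction. Luciferin detected by luminescence, normalized to 57 uM ketoconazole as full inhibition.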
Chain of Cytochrome P450 3A4 (Homo sapiens) (P08684 whole entry, looked up): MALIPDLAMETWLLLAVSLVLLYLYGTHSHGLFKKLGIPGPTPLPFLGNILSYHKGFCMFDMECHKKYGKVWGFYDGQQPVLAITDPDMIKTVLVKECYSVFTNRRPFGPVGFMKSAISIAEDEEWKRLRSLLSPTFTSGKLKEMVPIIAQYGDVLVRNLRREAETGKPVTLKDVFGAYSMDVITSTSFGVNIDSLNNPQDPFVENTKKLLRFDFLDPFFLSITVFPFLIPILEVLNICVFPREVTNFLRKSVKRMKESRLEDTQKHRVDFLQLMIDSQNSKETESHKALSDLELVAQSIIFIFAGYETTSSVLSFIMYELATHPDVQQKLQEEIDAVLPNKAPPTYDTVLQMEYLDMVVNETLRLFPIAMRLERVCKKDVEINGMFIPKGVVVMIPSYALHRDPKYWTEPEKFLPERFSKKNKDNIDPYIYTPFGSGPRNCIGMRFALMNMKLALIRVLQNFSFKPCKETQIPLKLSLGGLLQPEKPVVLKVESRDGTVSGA
In general terms: qHTS replaces the single test concentration by a dilution series.

Experiment [9] has as its target Cytochrome P450 2D6 (Homo sapiens) (UniProt P10635). The experiment in a line: qHTS Assay for Inhibitors and Substrates of Cytochrome P450 2D6 (AID 891). Note: potency is the fitted concentration of half-maximal effect; nearly all actives have a fitted effect of over 60% in size. Put shortly:
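Human CYP2D6 (5 nM) with 30 uM Luciferin-ME EGE (at Km) in 100 mM KPO4, compound preincubated 10 min, then NADPH regeneration system for 60 min at room temperature. Luciferin read by luminescence; normalized to 1.43 uM quinidine.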

Experiment [10] addresses Cytochrome P450 2C19 (Homo sapiens) (UniProt P33261). The experiment in a line: qHTS Assay for Inhibitors and Substrates of Cytochrome P450 2C19 (AID 899). Note: potency is the fitted concentration of half-maximal effect; nearly all actives have a fitted effect of over 60% in size. The essentials: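 In 50mM KPO4, the reaction held 5nM enzyme and KM-level (10uM) Luciferin-H EGE; it ran 60 min at 37C after NADPH regeneration and a 10 min compound preincubation. Luminescence values were scaled to 57uM ketoconazole as complete inhibition.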

Experiment [11] in a line: Confirmation and Secondary Assay for Modulators of Hemoglobin Beta Chain Splicing at IVS2 654 locus (AID 910).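 Note: per-well total GFP intensity by laser scanning cytometry after 2-day treatment; % of control where 0% means no effect.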 Put shortly:
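HeLa cells stably carrying EGFP interrupted by mutant beta-globin IVS2-654 intron (CMV-driven) were treated with compound for 2 days at 37C; corrected splicing was scored as total peak GFP intensity per well (488 nm excitation, 500-520 nm emission).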

Experiment [12] is described as follows: Confirmation and Secondary Assay for Modulators of Hemoglobin Beta Chain Splicing at IVS2 705 locus (AID 930).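 Note: HeLa cells stably expressing the EGFP-705 splicing reporter; GFP fluorescence per well restored by corrected splicing of the IVS2-705 intron in EGFP; % of control where 0% means no effect.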 The essentials:
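Splice-correction reporter: EGFP cDNA split by beta-globin intron 2 bearing the 705 mutation, stably in HeLa. Compound incubation 2 days, 37C; fluorescent objects 5-250 µm summed per well.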

A short description of experiment [13]: qHTS Assay for Lipid Storage Modulators (AID 1519; calls by dose curve). Conditions: Drosophila S3 cells, BODIPY lipid droplet/cell ratio, laser cytometry, cells loaded with oleic acid. Put shortly:
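Cells seeded at 5,000 per well were treated with compounds over a concentration series and loaded with oleic acid (400 uM, as added). Lipid droplet fluorescence (488 nm excitation, 500-530 nm channel) was read by laser-scanning cytometry and normalized to 20 uM Triacsin C.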

The target in experiment [14] is Ubiquitin carboxyl-terminal hydrolase 1 (Homo sapiens) (UniProt O94782). The experiment in a line: Inhibitors of USP1/UAF1: Pilot qHTS (AID 504865).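 Note: rhodamine fluorescence freed from ubiquitin-rhodamine substrate followed over time; top concentration of the series differs between compounds; % is set by controls: 0 for no effect and ±100 for the full control effect; nearly all actives have a fitted effect of over 35% in size.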 The essentials:
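Kinetic fluorescence assay: 1nM USP1/UAF1, 15 min compound preincubation, then 150nM Ub-Rho; 480/540 nm.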

A short description of experiment [15]: P-glycoprotein substrates identified in KB-3-1 adenocarcinoma cell line, qHTS therapeutic library screen (AID 1346986). Note: nearly all actives have a fitted effect of over 60% in size.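 Note: potency is the fitted concentration of half-maximal effect; potency is for cytotoxicity meaning loss of cell viability.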 Put shortly: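 Resistance attributable to P-gp was assessed by comparing AC50 in KB-8-5-11 with parental KB-3-1 and by tariquidar reversal. Cells were exposed 72 h and viability read by CellTiter-Glo.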
Experiment [16] in a line: Primary qHTS for small molecule stabilizers of the endoplasmic reticulum resident proteome: Secreted ER Calcium Modulated Protein (SERCaMP) assay (AID 1508630). Note: % is set by controls: 0 for no effect and ±100 for the full control effect. The essentials:
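GLuc-SERCaMP-expressing SH-SY5Y cells, pretreated 16 h with compound, are challenged with thapsigargin to empty ER calcium stores; after 4 h, coelenterazine is added directly to the medium and luminescence is imaged.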

Experiment [17] has as its target Glutathione peroxidase 1 (Homo sapiens) (UniProt P07203). The experiment in a line: Primary qHTS Assay for Inhibitors of Recombinant Selenoprotein Glutathione Peroxidase 1 (GPX1) (AID 1845191). Note: nearly all actives have a fitted effect of over 65% in size. Put shortly:
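Recombinant GPX1 (10 nM final) was preincubated with compound for 30 min at room temperature, then reacted with 1 mM GSH, 0.5 mM CHP, 0.5 mM NADPH and 100 nM glutathione reductase; NADPH fluorescence (340/450 nm) was read at 0 and 15 min.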

Experiment [18] in a line: Primary qHTS for inhibitors of nuclear receptor binding SET domain protein 2 (NSD2) in an isogenic RCH-ACV NSD2 p.E1099K mutant (9B) (AID 1645876). Note: nearly all actives have a fitted effect of over 70% in size. Note: potency is the fitted concentration of half-maximal effect.
A short description of experiment [19]: Primary qHTS for inhibitors of nuclear receptor binding SET domain protein 2 (NSD2) in an RCH-ACV wild type WT cells (2C) (AID 1645877). Note: nearly all actives have a fitted effect of over 70% in size. Note: potency is the fitted concentration of half-maximal effect.
Experiment [20] is described as follows: qHTS to identify inhibitors of the type 1 interferon - major histocompatibility complex class I in skeletal muscle: primary screen against the NCATS Mechanism Interrogation Plate v5.0 (MIPE) Libary (AID 1347411).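 Note: plate controls were vehicle for no effect and reference inhibitor for full effect; nearly all actives have a fitted effect of over 65% in size.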 The essentials: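 Luminescence from HiBiT-tagged endogenous HLA-B*08:01 served as the MHC class I read-out. CRISPR-engineered C25cl48 human myoblasts received 4.0 ng/ml IFN-beta plus compound for 24 hrs, with an 11-point, 1:3 series topping at 46 uM final.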

Experiment [21] can be described thus: qHTS drug screen for cell cycle checkpoint inhibitors in PARPi-resistant BRCA-mutant ovarian cancer cell lines. (AID 1963452; calls by dose curve). Conditions: PEO1/OlaR viability, CellTiter-Glo luminescence, 96 h, stronger effect = lower value. The essentials: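 PEO1, PEO4 and PEO1/OlaR ovarian cancer cells, 600 per well, exposed 96 h at 37C to a dilution series. Viability read by CellTiter-Glo luminescence, normalized to DMSO and empty wells; activity summarized as Z-AUC.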

The target of experiment [22] is Phospholipid hydroperoxide glutathione peroxidase GPX4 (Homo sapiens) (UniProt P36969). The experiment in a line: Primary qHTS Assay for Inhibitors of Recombinant Selenoprotein Glutathione Peroxidase 4 (GPX4) (AID 1845192). Note: nearly all actives have a fitted effect of over 65% in size. Conditions: outcome: dose series up to 50 µM unless noted. The essentials: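 GR-coupled readout: 100 nM GR, 1 mM GSH, 0.5 mM NADPH; NADPH fluorescence (ex 340/em 450 nm) read at t=0 and after 15 min RT. GPX4 200 nM, preincubated 30 min with compound; substrate 0.5 mM CHP.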
Chain of Phospholipid hydroperoxide glutathione peroxidase GPX4 (Homo sapiens) (P36969 whole entry, looked up): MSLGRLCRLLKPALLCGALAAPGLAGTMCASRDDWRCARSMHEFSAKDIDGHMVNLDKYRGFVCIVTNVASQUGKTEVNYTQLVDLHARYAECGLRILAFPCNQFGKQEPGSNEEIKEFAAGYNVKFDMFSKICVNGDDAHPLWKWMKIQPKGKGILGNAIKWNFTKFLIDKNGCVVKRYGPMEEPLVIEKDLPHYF

[23] abbreviates: measured here: PEO1 parental Z-AUC.

Inconclusive results are not listed. Calls of active or inactive are those of the source. Unless noted, calls come from the whole dose curve; as a rule, active = well fitted curve in the direction sought with a large enough effect; inconclusive = small, poorly fitted or top-dose-only effect, or another doubt; inactive = no such curve, though single readings can be large; an effect the other way counts as inactive or inconclusive.

Chain of Glutathione peroxidase 1 (Homo sapiens) (P07203 whole entry, looked up): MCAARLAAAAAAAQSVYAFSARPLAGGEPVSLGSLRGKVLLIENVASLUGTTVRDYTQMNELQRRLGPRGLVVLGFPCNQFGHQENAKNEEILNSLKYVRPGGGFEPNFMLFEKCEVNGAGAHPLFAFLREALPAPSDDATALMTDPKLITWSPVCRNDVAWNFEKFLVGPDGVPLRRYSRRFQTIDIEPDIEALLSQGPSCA
Chain of Cytochrome P450 1A2 (Homo sapiens) (P05177 whole entry, looked up): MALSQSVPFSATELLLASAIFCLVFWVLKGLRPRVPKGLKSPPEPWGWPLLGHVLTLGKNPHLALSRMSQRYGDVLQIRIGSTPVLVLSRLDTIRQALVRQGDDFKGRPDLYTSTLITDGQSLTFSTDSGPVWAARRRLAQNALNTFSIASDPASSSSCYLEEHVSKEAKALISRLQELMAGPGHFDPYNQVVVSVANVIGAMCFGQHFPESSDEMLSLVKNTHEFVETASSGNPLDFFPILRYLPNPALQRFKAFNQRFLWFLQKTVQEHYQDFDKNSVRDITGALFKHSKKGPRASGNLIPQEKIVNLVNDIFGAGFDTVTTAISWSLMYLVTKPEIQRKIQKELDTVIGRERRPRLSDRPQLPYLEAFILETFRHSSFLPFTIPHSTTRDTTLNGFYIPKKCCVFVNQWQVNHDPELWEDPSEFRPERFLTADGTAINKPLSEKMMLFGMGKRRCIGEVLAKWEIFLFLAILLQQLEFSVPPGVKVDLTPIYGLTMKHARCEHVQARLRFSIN
Chain of Lysosomal acid glucosylceramidase (Homo sapiens) (P04062 whole entry, looked up): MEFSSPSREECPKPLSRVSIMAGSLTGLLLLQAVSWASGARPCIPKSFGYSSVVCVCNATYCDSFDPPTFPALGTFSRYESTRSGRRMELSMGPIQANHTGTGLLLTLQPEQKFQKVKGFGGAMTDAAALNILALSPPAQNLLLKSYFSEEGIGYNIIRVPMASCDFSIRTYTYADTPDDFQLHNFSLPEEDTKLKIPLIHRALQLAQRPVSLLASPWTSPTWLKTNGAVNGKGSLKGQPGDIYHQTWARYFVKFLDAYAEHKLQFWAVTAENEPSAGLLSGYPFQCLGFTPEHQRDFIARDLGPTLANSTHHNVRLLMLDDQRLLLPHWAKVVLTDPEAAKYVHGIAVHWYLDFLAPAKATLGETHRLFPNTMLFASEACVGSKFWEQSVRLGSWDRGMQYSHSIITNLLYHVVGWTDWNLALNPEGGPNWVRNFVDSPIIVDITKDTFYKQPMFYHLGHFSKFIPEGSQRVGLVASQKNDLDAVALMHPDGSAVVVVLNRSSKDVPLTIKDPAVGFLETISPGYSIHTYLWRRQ
Chain of Cytochrome P450 2C19 (Homo sapiens) (P33261 whole entry, looked up): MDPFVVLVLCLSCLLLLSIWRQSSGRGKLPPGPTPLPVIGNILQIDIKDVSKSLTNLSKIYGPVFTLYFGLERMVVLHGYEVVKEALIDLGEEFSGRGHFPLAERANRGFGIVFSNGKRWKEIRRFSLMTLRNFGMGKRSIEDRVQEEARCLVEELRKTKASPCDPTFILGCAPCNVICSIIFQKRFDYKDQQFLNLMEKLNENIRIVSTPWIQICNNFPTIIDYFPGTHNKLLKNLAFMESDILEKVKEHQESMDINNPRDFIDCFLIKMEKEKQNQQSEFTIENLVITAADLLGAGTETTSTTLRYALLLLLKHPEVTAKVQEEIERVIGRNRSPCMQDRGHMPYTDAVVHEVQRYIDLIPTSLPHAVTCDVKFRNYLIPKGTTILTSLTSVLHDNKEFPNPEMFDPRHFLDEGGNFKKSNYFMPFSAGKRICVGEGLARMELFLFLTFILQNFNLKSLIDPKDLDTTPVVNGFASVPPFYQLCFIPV
Chain of Cytochrome P450 2D6 (Homo sapiens) (P10635 whole entry, looked up): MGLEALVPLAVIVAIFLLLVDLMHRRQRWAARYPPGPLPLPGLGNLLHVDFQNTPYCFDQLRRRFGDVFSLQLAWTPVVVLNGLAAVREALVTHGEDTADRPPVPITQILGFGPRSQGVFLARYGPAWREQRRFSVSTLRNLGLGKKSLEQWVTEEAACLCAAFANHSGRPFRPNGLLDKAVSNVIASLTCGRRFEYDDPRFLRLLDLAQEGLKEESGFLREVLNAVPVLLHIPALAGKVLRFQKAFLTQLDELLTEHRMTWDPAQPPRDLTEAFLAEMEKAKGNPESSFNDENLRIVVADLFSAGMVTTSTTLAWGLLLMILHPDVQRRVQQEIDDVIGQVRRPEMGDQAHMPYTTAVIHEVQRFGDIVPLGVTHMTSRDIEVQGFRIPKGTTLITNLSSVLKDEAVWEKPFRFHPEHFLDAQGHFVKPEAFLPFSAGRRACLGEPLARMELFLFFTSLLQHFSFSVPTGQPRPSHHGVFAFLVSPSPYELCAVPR
Chain of Ubiquitin carboxyl-terminal hydrolase 1 (Homo sapiens) (O94782 whole entry, looked up): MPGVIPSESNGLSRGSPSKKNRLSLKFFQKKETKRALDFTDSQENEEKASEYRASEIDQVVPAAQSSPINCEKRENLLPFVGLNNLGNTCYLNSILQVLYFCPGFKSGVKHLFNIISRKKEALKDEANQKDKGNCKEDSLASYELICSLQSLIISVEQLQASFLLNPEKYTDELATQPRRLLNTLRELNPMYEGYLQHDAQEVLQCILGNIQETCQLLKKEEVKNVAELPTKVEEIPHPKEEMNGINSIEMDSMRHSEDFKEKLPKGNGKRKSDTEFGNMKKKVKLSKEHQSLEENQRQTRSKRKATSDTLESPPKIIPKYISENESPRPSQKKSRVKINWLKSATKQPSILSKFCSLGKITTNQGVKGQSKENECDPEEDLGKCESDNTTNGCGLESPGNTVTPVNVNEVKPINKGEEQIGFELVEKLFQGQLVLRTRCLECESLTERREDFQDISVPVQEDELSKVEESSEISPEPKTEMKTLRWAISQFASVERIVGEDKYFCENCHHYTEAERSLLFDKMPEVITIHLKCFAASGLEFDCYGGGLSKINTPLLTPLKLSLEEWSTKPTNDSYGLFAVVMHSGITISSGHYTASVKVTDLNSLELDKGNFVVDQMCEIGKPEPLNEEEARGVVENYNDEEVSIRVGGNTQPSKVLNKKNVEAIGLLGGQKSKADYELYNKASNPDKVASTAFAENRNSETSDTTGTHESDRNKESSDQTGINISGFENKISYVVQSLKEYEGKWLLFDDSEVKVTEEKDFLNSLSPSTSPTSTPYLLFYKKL

Regarding `c1csc(CNc2ncnc3ccc(-c4ccc5c(c4)OCO5)cc23)c1`, the Potency in experiment [1] was > 11.4 µM (inactive); in [2] it was 0.398 µM (active); in experiment [5], > 46 µM (inactive); in experiment [6], > 46 µM (inactive); in experiment [9], 0.398 µM (active); in experiment [10], 3.98 µM (active). In experiment [15], the Potency is 11.6 µM (active). In addition, the activity change, negative = inhibition in [3] was 5.05% (inactive); in experiment [13] (at 57.5 µM (top of the series)) it was 9.51% (inactive). Further, the activity, negative = inhibition in [4] was -12.1% (inactive). For the same compound, the Potency result in experiment [7], in [8], in [14], in [16] and in [17] was “inactive” in each case. The call in experiment [11] and in [12] was inactive. For the same compound, the max response came to 14.3% in experiment [13] (measured here: cell count channel max response) and 25.9% in experiment [13] (measured here: lipid channel max response).
For the compound `COc1ccc(CCNCc2ccc(OCc3ccc(Cl)nc3)c(OC)c2)cc1OC`, the Potency result in [15] and in experiment [17] was “inactive” throughout.
Take `CCCC(NC(=O)/C(C#N)=C/c1cccc(Br)n1)c1ccccc1` (stereo unspecified): the results for the Potency in experiment [15], in experiment [18] and in [19] were 16.4 µM (active), 2.91 µM (active) and 3.26 µM (active), respectively.
As to `Cc1cc(/C=c2/sc3nc4ccccc4n3c2=O)c(C)n1-c1ccccc1`, the Potency result in [15], in experiment [20] and in [17] was “inactive” each time. Also, the Z-AUC is 0.302 (inactive) in [21], 0.332 in [21] (setting [23]) and 0.429 in experiment [21] (measured here: PEO4 Z-AUC).
Consider `CC(=O)[C@H]1CCC2C3CCC4=CC(=O)CC[C@]4(C)C3[C@H](O)C[C@@]21C` (stereo partly specified), for which the Potency entry in experiment [15], in [18], in experiment [19] and in [17] was “inactive” in each case.
Regarding `CCCCCCCCCCCCCCCCOCCCOP(=O)(O)COC(CO)Cn1ccc(N)nc1=O` (stereo unspecified), the Potency in experiment [15] is 8.2 µM (active); in [19] it was 18.6 µM (active). Besides, the Potency result in experiment [20] and in experiment [22] was “inactive” throughout. Moreover, the Z-AUC in experiment [21] was 0.0641 (inactive); in [21] (setting [23]) it was -0.362; in experiment [21] (measured here: PEO4 Z-AUC), -0.397.

Values taken from PubChem BioAssay (NCATS).
